Screening results (PubChem)
Many of the other results were omitted from the sample, so hits are more common in it than they were.
LmPK inhibitor: qHTS Assay for Inhibitors of Leishmania Mexicana Pyruvate Kinase (LmPK); Q27686; purified LmPK, Kinase-Glo ATP luminescence, 1 h; Potency, µM (highest dose often 57.5 µM), inactives show at the highest dose activity change, negative = inhibition, usual class: inhibitors; hit rate 0.37% among 290,000; AID 1721, 2009; note: potency is the fitted concentration of half-maximal effect; % is set by controls: 0 for no effect and ±100 for the full control effect
Target sequence (Q27686 whole entry, looked up): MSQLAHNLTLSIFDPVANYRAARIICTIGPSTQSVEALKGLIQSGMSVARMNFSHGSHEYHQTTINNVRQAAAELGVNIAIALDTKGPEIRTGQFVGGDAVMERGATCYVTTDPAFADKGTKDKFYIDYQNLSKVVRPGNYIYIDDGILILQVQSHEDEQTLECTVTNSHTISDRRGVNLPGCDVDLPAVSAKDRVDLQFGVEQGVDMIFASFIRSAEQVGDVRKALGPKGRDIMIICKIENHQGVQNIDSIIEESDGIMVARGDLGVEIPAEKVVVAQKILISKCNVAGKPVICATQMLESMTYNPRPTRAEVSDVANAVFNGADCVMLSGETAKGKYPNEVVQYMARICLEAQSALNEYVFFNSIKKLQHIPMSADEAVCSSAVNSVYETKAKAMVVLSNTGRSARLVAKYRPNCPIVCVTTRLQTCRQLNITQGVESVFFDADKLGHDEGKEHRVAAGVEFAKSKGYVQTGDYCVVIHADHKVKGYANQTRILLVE
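Pyruvate kinase activity monitored as ATP production (luciferase luminescence). Conditions: 0.1 nM enzyme, 0.5 mM PEP, 0.1 mM ADP, 1 h, RT; normalized against uninhibited and no-enzyme wells.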
CHX counter: Cycloheximide Counterscreen for Small Molecule Inhibitors of Shiga Toxin; max response, %; AID 2314, 2010; cell reporter, cycloheximide protein synthesis inhibition counterscreen; hit rate 12% among 300,000; in the data active = max response mostly above about 13%, no sharp cut-off; inactive = mostly below about 14%; note: read at 38.3 µM for the half of the compounds with a filed dose; 0% is about no effect
Shiga toxin inh: A qHTS for Small Molecule Inhibitors of Shiga Toxin | Vero cells, Shiga toxin protein synthesis inhibition reporter | inhibition, % at 38.7 µM | hit rate 9.2% among 290,000; in the data active = inhibition mostly above about 28%, no sharp cut-off; inactive = mostly below about 43%; note: 0% is about no effect
SARS PLpro yeast: qHTS of Yeast-based Assay for SARS-CoV PLP. S. cerevisiae expressing SARS-CoV PLpro, growth rescue. Potency, µM (top dose mostly 32.9 µM), inactives show at the top dose activity, positive = growth rescue, hits mostly activators. hit rate 0.19% among 330,000. AID 485353, 2010; calls by dose curve; note: potency is the fitted concentration of half-maximal effect; 0% is about no effect; nearly all actives have a fitted effect of over 55% in size
Tb PYK inh: qHTS of Trypanosoma Brucei Inhibitors | pyruvate kinase (Trypanosoma brucei), Q57TT1 | TbPYK enzyme, Kinase-Glo Plus ATP luminescence, 45 min | Potency, µM (doses to about 76.8 µM), for the others: top-dose activity, negative = inhibition, hits mostly inhibitors | hit rate 0.12% among 410,000; note: potency is the fitted concentration of half-maximal effect; % is set by controls: 0 for no effect and ±100 for the full control effect; nearly all actives have a fitted effect of over 50% in size
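Glycolytic pyruvate kinase of T. brucei was incubated with substrate, test compound and 130 uM ADP for 45 minutes at room temperature. Luminescent Kinase-Glo Plus signal was measured after 10 minutes.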
NS1 inh: qHTS Assay for Inhibitors of Influenza NS1 Protein Function | Potency, µM (top dose mostly 46.1 µM), for inactives: top-dose activity, positive = more growth | AID 2326, 2010 | hit rate 0.4% among 270,000; calls by dose curve; note: potency is the fitted concentration of half-maximal effect; actives are rising curves; nearly all actives have a fitted effect of over 50% in size
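Recovery from NS1-induced slow growth read by OD600 in budding yeast switched to galactose assay medium (pH 6.0, -URA) at 1:100 dilution. Compound 23 nl per well; the matching strain lacking NS1 serves as control.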
* hit, by the source's call; i = inactive; ? = inconclusive; / = no result given; + = active, no number; [ ] = another dose, or the depositor's remark. Unless noted, calls come from the whole dose curve; as a rule, active = well fitted curve in the direction sought with a large enough effect; inconclusive = small, poorly fitted or top-dose-only effect, or another doubt; inactive = no such curve, though single readings can be large; an effect the other way counts as inactive or inconclusive.

SMILES	LmPK inhibitor	CHX counter	Shiga toxin inh	SARS PLpro yeast	Tb PYK inh	NS1 inh
Clc1ccc(CN2CCC(CNc3ncnc4onc(-c5ccc(Cl)cc5)c34)CC2)cc1	/	/	/	/	0%	/
C=CCN=c1scc(-c2ccc3c(c2)NC(=O)CO3)n1/N=C(\C)c1ccccn1	3%	10	-4	4%	3%	/
Cc1ccc(C(=O)CCC(=O)Nc2ccccc2C)c(C)c1	-8%	29*	12	-4%	-5%	-2%
Cc1ccc(-c2cc(C(=O)N3CCCC3)no2)cc1	-19%	28	+	-10%	-1%	0%
C/C(=N\NC(=O)c1ccc(Cn2cc([N+](=O)[O-])cn2)o1)c1cccc(NC(=O)C(C)C)c1	-3%	5	0	3%	3%	5%
CCOC(=O)/C(=C/c1c[nH]c2ccccc12)NC(C)=O	-2%	1	9	3%	-11%	0%
CCCC(C(=O)NC(C)(C)C)N(C(=O)c1snc(C(N)=O)c1N)c1ccc2c(c1)OCCO2 (stereo unspecified)	-2%	56*	114*	0%	-1%	/
O=C(Nc1ccc(Cl)c(C(F)(F)F)c1)N1CCCC(O)C1 (stereo unspecified)	5%	9	14	-6%	1%	-3%
CCN(CC)C(=O)c1sc(NC(=O)c2nc3ncccn3n2)c(C(=O)OC)c1C	/	/	/	/	-16%	/
COc1ccc(C2C(C(=O)c3sc(C)nc3C)=C(O)C(=O)N2CCCn2ccnc2)cc1 (stereo unspecified)	/	/	/	/	-7%	2%
COc1ccc([C@]23Cc4cc(OC)c(OC)cc4C(O2)c2c(cc(-c4ccccc4)oc2=O)O3)cc1	0%[11.5 µM]	-3	i	-5%[6.58 µM]	/	20%
CCCC[C@H](NC(C)=O)C(=O)N[C@H]1CC(=O)NCCCC[C@@H](C(N)=O)NC(=O)[C@H](Cc2c[nH]c3ccccc23)NC(=O)[C@H](CCCN=C(N)N)NC(=O)[C@@H](Cc2ccccc2)NC(=O)[C@H](Cc2cnc[nH]2)NC1=O	/	44	/	/	/	/
COC(=O)c1ccc(N2CCN(C)CC2)c(NC(=O)COc2ccccc2)c1	-2%	-2	-8	2%	1%	-3%
CC(C)CCNC(=O)c1cc([N+](=O)[O-])ccc1N1CCOCC1	0%	1	11	26%	-8%	8%
Cc1ccc(C(=O)NCC(=O)N2CCCCCCC2)cc1	/	/	/	-12%	-8%	/
Cc1nc2cc3nc(C)sc3cc2s1	-10%	36*	109*	-9%	-26%	-34%
CSc1ncccc1C(=O)Nc1nc(C(C)(C)C)cs1	11%	21*	18*	-3%	-1%	1%
CCCCCCN1C[C@H](O)[C@@H](n2cc(COC(=O)c3ccccc3)nn2)C[C@@H]1c1ccc(Cl)cc1	/	/	/	/	4%	/
CCOC(=O)Cc1ccc2sc(-c3ccccc3)nc2c1	16µM*	58*	31*	-21%	?	-16%
Cc1cccc(OCCOc2ccccc2C=C(C#N)C#N)c1	0%	19*	17	-36%	-8%	-41%
CN1CCC/C1=C/C=C1\SC(=S)NC1=O	-6%	18	35*	-5%	-15%	5%
Nc1ccccc1C(=O)N1CCc2ccccc21	-7%	26*	69*	2%	5%	-10%
C/C(=C\C(=O)Nc1cc(C)on1)c1ccccc1	2%	37*	57*	-18%	3%	-22%
COc1cccc(C2=Cc3ccc(F)cc3C(CC(C)=O)N2c2ccc(C#CC3(O)CCCCC3)cc2)c1 (stereo unspecified)	/	/	/	/	-4%	/
Fc1cccc(-c2cc3nc4c(c(NCc5ccco5)n3n2)CCCC4)c1	-7%	39*	87*	-39%	-11%	-95%
SMILES	LmPK inhibitor	CHX counter	Shiga toxin inh	SARS PLpro yeast	Tb PYK inh	NS1 inh
Cc1ccc(NS(=O)(=O)c2ccccc2)c(C)c1	/	-5	-6	/	/	/
O=C(CCNC(=O)c1ccc(Br)cc1)Nc1nccs1	-7%	19*	22	0%	-4%	/
Cc1cccc(NC(=O)c2ccc3nc(N4CCOCC4)sc3c2)c1C	1%	10	16*	8%	-4%	10%
COC(=O)c1ccsc1NC(=O)c1ccc(Cl)s1	7%	-4	-8	-1%	-3%	7%
O=S(=O)(Nc1ccc(S(=O)(=O)N2CCCCCC2)cc1)c1cccs1	4%	-5	-4	11%	-5%	0%
CC1(C)CC(=O)c2sc(NC(=O)c3ccccc3)nc2C1	-13%	33*	75*	1%	/	-2%
O=c1oc2cc(O)ccc2c2ccccc12	-2%	-2	-16	-17%	2%	-82%
COc1cccc(CSc2nnc(-c3ccncc3)n2N)c1	-4%	-3	-7	3%	4%	7%
CC(Nc1nc2ccccc2n2cnnc12)c1ccccc1 (stereo unspecified)	2%	20*	35*	0%	-4%	-4%
CC(=O)c1sc(-c2ccc(Cl)cc2)nc1C	-9%	26*	53*	0%	2%	-5%
CCC1(c2ccccc2)SC(=O)NC1=O (stereo unspecified)	/	/	/	/	-5%	/
O=C1c2ccccc2C(Nc2ccc3c(c2)OCCO3)N1c1ccccn1 (stereo unspecified)	4%	41*	70*	14%	-1%	-14%
CCOC(=O)CC(=O)CSc1nc(-c2cccnc2)ccc1C#N	-15%	14*	15	-9%	-14%	-24%
C/C(=N/NC(=O)c1cccs1)c1ccc(N2CCOCC2)cc1	-6%	51*	70*	3%	4%	-9%
COC(=O)[C@@H](NC(=O)c1cc(COc2cncc(Cl)c2)on1)c1ccccc1	-5%	40*	34	-4%	-5%	-8%
CN(C(=O)c1ccc2c(c1)OCO2)C1CCCCC1	-10%	42*	36*	21%	6%	3%
Cc1ccc(Nc2nc(N)nc(CCl)n2)cc1	-12%	75*	96*	0%	-1%	4%
CCN1CCN(c2csc3ccc(C)cc3c2=O)CC1	/	/	/	/	1%	/
Cc1ccc(C(=O)CSc2n[nH]c(-c3ccco3)n2)cc1C	-11%	-2	14	-8%	-2%	-15%
O=C(NCCC(c1ccccc1)c1ccco1)c1cccs1 (stereo unspecified)	7%	38*	118*	-20%	-1%	-38%
c1ccc(SCCc2ccncc2)cc1	-12%	20*	15	-2%	-6%	-3%
Cc1ccc(CCN2CC(C(=O)NC3CCCCC3)CC2=O)cc1 (stereo unspecified)	0%	30*	4	0%	6%	-4%
O=C(Nc1ccc(Cl)cc1C(F)(F)F)c1ccc(Cl)cc1	-4%	16*	32	-4%	1%	-5%
